Sampled rows, rich in hits. Any-hit rate of the full collection: about 1.5%.
TLR4 MyD88 comp: inhibitors of human TLR4-MyD88 binding; inhibition, % at 8.4 µM; hit rate 0.18% among 200,000; O00206+Q99836; HeLa CL3-4 TLR4/MyD88 BLA complementation, FRET ratio; in the data active = inhibition above about 25%
B2AR ag: activates human beta-2 adrenergic receptor causing internalization; P07550; Am2.2-beta2AR cells, FAP receptor internalization, flow cytometry; response, % (concentration not given with the values); hit rate 0.43% among 340,000;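 active = response above a set limit, near 3 SD of response in nonfluorescent compounds, cut at about 42% in these data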
Target sequence (P07550 whole entry, looked up): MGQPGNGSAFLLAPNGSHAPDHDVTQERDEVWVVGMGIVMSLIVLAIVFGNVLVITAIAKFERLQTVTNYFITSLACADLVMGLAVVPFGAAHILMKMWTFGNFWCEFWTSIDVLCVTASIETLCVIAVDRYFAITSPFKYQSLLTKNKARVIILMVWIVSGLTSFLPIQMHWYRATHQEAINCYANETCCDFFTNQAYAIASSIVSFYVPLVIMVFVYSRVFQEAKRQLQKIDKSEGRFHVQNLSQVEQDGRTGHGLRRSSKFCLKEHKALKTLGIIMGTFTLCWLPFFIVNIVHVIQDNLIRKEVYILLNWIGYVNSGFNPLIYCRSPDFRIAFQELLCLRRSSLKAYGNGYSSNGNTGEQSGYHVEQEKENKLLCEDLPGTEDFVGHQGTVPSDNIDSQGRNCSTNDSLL
NOD2-RIPK2 inh: blocks binding of human NOD2 to RIPK2; O43353; CHO BLA complementation NOD2-RIPK2, CCF4 ratio; inhibition, % at 4.98 µM; hit rate 0.38% among 360,000; AID 624267; in the data active = inhibition above about 21%
NTR1 agonist: activates human neurotensin receptor 1 | activation, % at 20 µM | NTR1-U2OS beta-arrestin-GFP spot imaging, agonist mode | P30989 | hit rate 0.17% among 330,000;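 active = activation at or above 40% of the spot to cytoplasm intensity ratio, with at least 20 cells analyzed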
TLR9-MyD88 block: inhibitors of human TLR9-MyD88 binding; hit rate 0.21% among 340,000; Q9NR96+Q99836; CHO BLA complementation TLR9-MyD88, CCF4 FRET ratio; AID 504734; inhibition, % at 4.98 µM;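 active = inhibition above the mean over all tested compounds plus 3 SD, cut at about 21% in these data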
ABHD5-PLIN5 inh: inhibitors of human ABHD5-perilipin-5 interaction. Q00G26+Q8WTS1. Split G. princeps luciferase complementation, luminescence, 4 h. inhibition, % at 4 µM. hit rate 0.78% among 360,000. AID 602281;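 active = inhibition above the mean inhibition across every tested compound plus 3 SD, cut at about 22% in these data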
ABHD5 PLIN5 conf: confirmation of human ABHD5-PLIN5 interaction inhibitors; shares compounds with ABHD5-PLIN5 inh; biochemical ABHD5-PLIN5 interaction, luminescence; inhibition, % at 4 µM; hit rate 67% among 2,200; in the data active = inhibition above about 23%
HNF4 split-luc: HNF4 split-luciferase signal hit, counter-screen. shares compounds with ABHD5-PLIN5 inh. HNF4 dimerization, luminescence, biochemical. inhibition, % at 4 µM. hit rate 77% among 2,200;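 active = mean inhibition across replicate wells exceeding the computed hit threshold, cut at about 13% in these data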;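 note: light from luciferase halves that rejoin when HNF4 fusion proteins dimerize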
Large screens that a line does not name were inactive (follow-up assays come after a bar, where shown).

COc1ccc(C=C(C(C)=O)C(=O)c2ccccc2)cc1	ABHD5-PLIN5 inh 40 (no result: TLR4 MyD88 comp, B2AR ag, NTR1 agonist, TLR9-MyD88 block) | ABHD5 PLIN5 conf 52 | HNF4 split-luc 43
CCc1ccc([C@H]2[C@@H]3C(=O)C[C@@H]4C(=O)N(C5CCCCC5)C(=O)[C@@H]4[C@@H]3CN2S(=O)(=O)c2ccc(C)cc2)cc1	none (no result: TLR4 MyD88 comp, B2AR ag, NTR1 agonist, TLR9-MyD88 block)
O=S(=O)(c1ccccc1)N1CCN(Cc2c(O)ccc3ccccc23)CC1	ABHD5-PLIN5 inh 28 (no result: TLR4 MyD88 comp) | ABHD5 PLIN5 conf 39 | HNF4 split-luc 81
COc1ccc(C=C(C(=O)c2ccccc2)C(=O)c2ccccc2)cc1	ABHD5-PLIN5 inh 60 (no result: TLR4 MyD88 comp, B2AR ag, NTR1 agonist, TLR9-MyD88 block) | ABHD5 PLIN5 conf 61 | HNF4 split-luc 56
CCOc1ccc(OCC)c(NC(=O)CSc2nc3cccnc3n2C)c1	none
COc1ccc(C(C)=O)cc1CN1C(=O)C(C)ON=C1c1cccc(C(F)(F)F)c1 (centres undefined)	none (no result: TLR4 MyD88 comp, B2AR ag, NTR1 agonist, TLR9-MyD88 block)
CC(=O)C(=Cc1cccc(C#N)c1)C(=O)c1ccccc1	ABHD5-PLIN5 inh 61 (no result: TLR4 MyD88 comp, B2AR ag, NTR1 agonist, TLR9-MyD88 block) | ABHD5 PLIN5 conf 95 | HNF4 split-luc 87
Cc1cccc(-c2nc(=S)c3c(n2Cc2ccco2)CCCC3)c1	ABHD5-PLIN5 inh 28 | ABHD5 PLIN5 conf inactive | HNF4 split-luc inactive
Cc1ccc(CSCC(=O)Nc2cc(S(=O)(=O)N3CCOCC3)ccc2OC(C)C)cc1	none (no result: TLR4 MyD88 comp)
O=C(NCCc1cn[nH]c1)c1ccc2oc(CCc3ccccc3)nc2c1	none (no result: TLR4 MyD88 comp, B2AR ag, NTR1 agonist)
C=CCN(CC=C)Cc1c(O)ccc2c1oc(=O)c1ccccc12	ABHD5-PLIN5 inh 68 | ABHD5 PLIN5 conf inactive | HNF4 split-luc 17
COc1ccccc1C(=O)Nc1sc(C(=O)N2CCCC2)c(C)c1C#N	ABHD5-PLIN5 inh 60 | ABHD5 PLIN5 conf inactive | HNF4 split-luc inactive
O=C(Nc1ccncc1)c1ccc(S(=O)(=O)Nc2ccccc2)cc1	none
COc1ccc(OCc2n(CC(=O)OC3CC(C)CCC3C(C)C)c3ccccc3[n+]2C)cc1 (centres undefined)	ABHD5-PLIN5 inh 39 (no result: TLR4 MyD88 comp) | ABHD5 PLIN5 conf inactive | HNF4 split-luc inactive
CC1(C(=O)NCc2ccccc2Br)CCN1Cc1ccc(-c2ccccc2)o1 (centres undefined)	none (no result: TLR4 MyD88 comp, B2AR ag, NTR1 agonist, TLR9-MyD88 block)
CCCCn1nnnc1C1(C)CCC(=O)N1Cc1cccc(F)c1 (centres undefined)	none (no result: TLR4 MyD88 comp, B2AR ag, NTR1 agonist, TLR9-MyD88 block)
CCN1CCC(O)(/C=C/c2ccc(C(C)C)cc2)C(C(=O)/C=C/c2ccc(C(C)C)cc2)C1 (centres undefined)	ABHD5-PLIN5 inh 67 (no result: TLR4 MyD88 comp, NTR1 agonist) | ABHD5 PLIN5 conf 78 | HNF4 split-luc 79
CCS(=O)(=O)N1Cc2cc(C(=O)N(C)C)nc(-c3cccc(-c4ccc(F)cc4)c3)c2[C@H]1CCO	none (no result: TLR4 MyD88 comp, B2AR ag, NTR1 agonist, TLR9-MyD88 block)
CCN(CC)C(=O)[C@H]1C[C@H](CC(=O)NCCc2ccccn2)C(=O)N2CCc3c([nH]c4cc(-c5ccco5)ccc34)[C@]12C	ABHD5-PLIN5 inh 24 (no result: TLR4 MyD88 comp) | ABHD5 PLIN5 conf inactive | HNF4 split-luc inactive
O=C(O)/C=C/C(=O)c1ccc(O)cc1	ABHD5-PLIN5 inh 86 (no result: TLR4 MyD88 comp) | ABHD5 PLIN5 conf 96 | HNF4 split-luc 104
O=C(O)c1ccccc1NS(=O)(=O)c1cccc(-n2sc3ccccc3c2=O)c1	ABHD5-PLIN5 inh 37 (no result: TLR4 MyD88 comp) | ABHD5 PLIN5 conf 93 | HNF4 split-luc 115
CC(C)(C)C(=O)Cn1ncc(Cl)c(Cl)c1=O	none (no result: NTR1 agonist)
O=c1cc(-c2c(F)c(F)c(F)c(F)c2F)oc2ccccc12	none

Source: PubChem BioAssay (several laboratories)
